Source: the supplement of paper PMC6555819

Legend:
Assay in all cases: PBM binding z-score (relative to random genomic background probes); higher = stronger binding; sequences stand for … in GC…GCGATTGACAGCGTAGAATGAAGG
[1] = tested on: RARb homodimer (NR concentration 270 nM)
In short: (§1)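 On custom Agilent 4×180K arrays, double-stranded probes with 34-nt variable regions carried direct-repeat seeds, single-nucleotide variants, half-site ablations or random human genomic background. Ligand-free nuclear receptor dimers were applied for 1 h, and binding was read with antibodies against each partner (one per run). Binding z-scores come from regression-normalized fluorescence, with the random background probes as reference.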

[2] = tested on: RARg:RXRa (NR concentration 270 nM, RXRa partner concentration 90 nM)
In short: as §1

[3] = tested on: RARg homodimer (NR concentration 270 nM)
In short: as §1

[4] = tested on: RXRa DBDmut IVT, anti-RXR (DBD mutation: RXRa K156A/R161A, NR concentration 90 nM)
In short: as §1

[5] = tested on: RXRa homodimer (NR concentration 180 nM)
In short: as §1

[6] = tested on: THRa:RXRa (NR concentration 90 nM, RXRa partner concentration 90 nM)
In short: as §1

[7] = tested on: THRa homodimer (NR concentration 90 nM)
In short: as §1

[8] = tested on: VDR homodimer (NR concentration 270 nM)
In short: as §1

Sequence | PBM binding z-score [1] | PBM binding z-score [2] | PBM binding z-score [3] | PBM binding z-score [4] | PBM binding z-score [5] | PBM binding z-score [6] | PBM binding z-score [7] | PBM binding z-score [8]
TCTATTAGTTGATTTGGGCAACCGAAACAGCGGA | -0.204 | 0.225 | 0.0812 | 1.3 | 0.406 | -0.0733 | 0.427 | 0.414
ATCTGTAGGTAAAAGTTCAGTGAATCCCGAGGAT | 2.42 | 1.79 | 1.84 | 0.663 | 1.65 | 0.83 | -0.173 | 1.36
TAGCCTAGGTCAGATCGGGCCAGTACACGCTATA | 2.33 | 2.85 | 3.65 | -0.269 | 1.55 | 4.29 | 0.126 | 0.0191
CCTACTGGGCCAAGGTCATCGATCAGTCAAAGCA | 3.75 | 4.18 | 3.9 | 0.883 | 3.79 | 3.68 | 2.69 | 2.38
CCTACTGGGCCAAAGGTCATTGAGTCCAATGCTC | 4.88 | 5.8 | 4.63 | 1.78 | 6.07 | 3.57 | 0.746 | 4.9
ATCGAAAGGACGAGGTGAGTATAGAGAAAGGGAA | 0.703 | 0.958 | 1.48 | -0.386 | 0.312 | 1.27 | 0.739 | 0.284
CAGACTAGGTCACCGGAAGGTCAAAGTCCGCATG | 5.55 | 8.29 | 7.56 | 1.74 | 6.56 | 4.37 | 2.62 | 3.42
ATCTCTAGGTAAGACTCAGTTCAGTGAGGAACGC | 0.438 | 0.383 | 0.447 | 0.293 | 0.124 | 0.714 | 0.481 | 1.3
CCTGCTGGGCCAAAAAGGTCATTGATGCCGATAA | 4.32 | 4.6 | 4.17 | 0.818 | 4.91 | 3.12 | 0.279 | 2.58
AGAATGAGGTTAAGCTCAGGGAAACAGAATACAT | 0.601 | 2.43 | 1.72 | 1.26 | 2.59 | 2.67 | 0.503 | -0.00367
ATATGTAGGATAAGGGTCATTCAGGTTGGTTCGC | 3.69 | 3.9 | 3.42 | 2.09 | 4.8 | 3.25 | 1.38 | 4.54
AGAATGAGGTTACCAAAGATGAGGGAAACGCTTG | 0.76 | 1.85 | 1.54 | 1.22 | 2.43 | 2.55 | 0.977 | 0.767
ATACCAAGGCGATCGTGAGGTCGTTGATACTAAC | 0.905 | 0.636 | 0.0519 | 0.303 | 0.794 | 2.26 | 1.5 | 1.85
CGAACTAGGTCATCCAGGATAGTGAATACATTGA | 3.03 | 3.82 | 4.37 | 2.18 | 2.75 | 3.26 | 1.49 | 0.935
ACTAGCAGGACAAGGGTCACTCAAGATTAGTCCG | 3.75 | 4.12 | 3.61 | 0.928 | 3.68 | 3.04 | 0.529 | 2.01
TAGCCTAGGGCATGGGCCAGTATACCACGCGAAC | 0.79 | 0.484 | 0.834 | -1.24 | 0.135 | -0.0791 | 0.0268 | -0.21
CCGAGTAGGTTATGGGGCACTCAGGCAACGGTGA | 0.946 | 0.475 | 0.553 | -0.264 | 0.805 | 0.385 | 0.0948 | 0.0125
AGAACGAGGCCACGCTGAGTTGATAGCAGAGTAG | 0.176 | 0.764 | 1.22 | 0.267 | 0.15 | 1.02 | -0.00748 | 0.389
CCTTACGGGTCAAGGTTATAGGACGGGTGGTACG | 3.29 | 4.91 | 5.12 | 0.475 | 5.36 | 3.06 | 0.968 | 1.51
GTACCAAGGTGAAAAGGTCGTTGATGAGTAGGCG | 3.49 | 4.66 | 2.59 | 0.369 | 3.57 | 2.58 | 0.7 | 1.7
CCTCGGCGGACAACAGGAGGTCAGAGCTGCCAGA | 2.88 | 2.16 | 2.04 | -0.404 | 1.71 | 1.75 | 0.00224 | 0.257
CTACCAAGGTGAACAAGGTCATTGATTACTATTC | 3.82 | 3.75 | 3.4 | 2.28 | 4.27 | 4.18 | 3.41 | 4.4
ACTTGCAGGCCAAGGGTCACTCAAGATTAGTCCG | 4.01 | 4.38 | 3.9 | 0.954 | 4.47 | 2.89 | 0.244 | 1.36
TGTCAAAGTTGAAAGGTAACGTAAGTATCCACAC | 1.36 | 2.23 | 1.4 | -0.369 | 2.69 | 1.77 | -0.382 | -0.281
CGTCCAAGGTCGATGCTAGGTCAGTGAAAGCATT | 3.05 | 4.58 | 2.78 | 1.32 | 1.41 | 3.28 | 1.45 | 1.09
CCAGACAGGTGAACGGTAACTCAGTCTGGTACGC | 0.435 | 0.292 | 0.535 | -0.0435 | 0.416 | 0.0165 | -0.646 | -0.453
CGTCCAAGGTCAGAGAGGTCCGTGAATGCCGAGT | 3.81 | 4.45 | 5.28 | 2.56 | 3.48 | 3.5 | 1.77 | 2.04
CCTACTGGGCCATCAGGTAATTGATATCAACGTT | 0.184 | -0.0181 | 0.255 | -0.203 | -0.166 | 0.522 | 0.334 | -0.212
